From ChEMBL document CHEMBL3988442, “University of Dundee, Small-Polar-MMV Screening Library” (2021)

How the values were obtained:
[1] = molecular target: T1, Aspartate--tRNA(Asp/Asn) ligase (Mycobacterium tuberculosis (strain ATCC 25618 / H37Rv)) (UniProt P9WFW3); assay: Assay for Asp RNA synthetase-1 from Mycobacterium tuberculosis; type: functional; parameters: scale not given: direction of the effect not stated beside the values; conditions: 30 µM; further: in the data most compounds retested in dose-response had high values
T1 sequence (whole entry): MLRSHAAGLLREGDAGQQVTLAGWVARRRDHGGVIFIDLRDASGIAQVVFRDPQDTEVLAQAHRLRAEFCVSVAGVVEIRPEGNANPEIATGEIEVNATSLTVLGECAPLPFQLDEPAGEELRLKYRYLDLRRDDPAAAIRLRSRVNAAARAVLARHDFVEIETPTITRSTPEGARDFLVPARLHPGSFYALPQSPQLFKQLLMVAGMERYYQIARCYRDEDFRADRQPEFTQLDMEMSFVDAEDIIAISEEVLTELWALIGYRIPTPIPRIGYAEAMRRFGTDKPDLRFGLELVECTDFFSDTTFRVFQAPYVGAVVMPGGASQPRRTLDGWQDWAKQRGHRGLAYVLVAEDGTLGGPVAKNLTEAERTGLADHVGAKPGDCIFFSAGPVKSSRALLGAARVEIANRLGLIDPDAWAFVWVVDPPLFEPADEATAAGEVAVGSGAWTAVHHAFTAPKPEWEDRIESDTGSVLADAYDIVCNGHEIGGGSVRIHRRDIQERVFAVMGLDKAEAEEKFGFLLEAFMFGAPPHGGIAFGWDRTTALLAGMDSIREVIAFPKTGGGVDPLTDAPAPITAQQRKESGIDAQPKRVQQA

[2] = molecular target: Shiga toxin 2 (Escherichia coli O157:H7) (UniProt P09385+P09386); assay: E. coli 0.157:H7 Shiga Toxin SOP - stx2 screening assay; type: functional; parameters: scale not given: direction of the effect not stated beside the values; conditions: 30 µM

Structure (SMILES): CN(C)C(=O)N1Cc2nnn(C)c2C(COCC2CC2)C1 (configuration not stated)
- Percent Effect [1]: 3.51%
- Percent Effect [2]: -35.2%

Structure (SMILES): Cc1cc(C)n(CC2CN(Cc3cccc(C(N)=O)c3)CCO2)n1 (configuration not stated)
- Percent Effect [1]: -8.8%
- Percent Effect [2]: -5.62%

Structure (SMILES): Cn1cnnc1C1CCCN(C(=O)Cc2ccc3c(c2)OCCO3)C1 (configuration not stated)
- Percent Effect [1]: -2.39%
- Percent Effect [2]: 11.9%

Structure (SMILES): CN(C)CC(=O)N1CCOCC2(C1)CN(c1ccccc1)C(=O)CO2 (configuration not stated)
- Percent Effect [1]: 3.93%
- Percent Effect [2]: -23.2%

Structure (SMILES): CS(=O)(=O)N1CCC(C(=O)NCCNc2ncccn2)CC1
- Percent Effect [1]: -0.962%
- Percent Effect [2]: -1.12%

Structure (SMILES): Cc1ccc(C(=O)NS(=O)(=O)c2ccccc2C)c(=O)[nH]1
- Percent Effect [1]: -0.991%
- Percent Effect [2]: 10.2%

Structure (SMILES): Cc1nn(C)c2cn(C(C)C(=O)NCc3cccnc3)nc12 (configuration not stated)
- Percent Effect [1]: -1.71%
- Percent Effect [2]: -24.9%

Structure (SMILES): CCc1nc(C2CCCN2Cc2nnc(Cc3ccccc3)o2)no1 (configuration not stated)
- Percent Effect [1]: -0.231%
- Percent Effect [2]: 6.08%

Structure (SMILES): CS(=O)(=O)NCC1CCCCN1C(=O)Nc1cccnc1N1CCCC1 (configuration not stated)
- Percent Effect [1]: -2.73%
- Percent Effect [2]: 4.39%

Structure (SMILES): CNC(=O)c1cccc(NC(=O)CN2CCN(S(C)(=O)=O)CC2)c1
- Percent Effect [1]: -5.52%
- Percent Effect [2]: 1.24%

Structure (SMILES): Cc1cnc(CN2CCOC(Cn3nc(C)nc3C)C2)cn1 (configuration not stated)
- Percent Effect [1]: -1.8%
- Percent Effect [2]: -9.64%

Structure (SMILES): CCOc1ccccc1C(=O)N1CCCC1c1ncc2c(n1)CCNC2 (configuration not stated)
- Percent Effect [1]: -3.07%
- Percent Effect [2]: 48.2%

Structure (SMILES): Cc1cc2n(n1)CC(CNC1CCN(Cc3ccccc3C)CC1)CN2 (configuration not stated)
- Percent Effect [1]: 4.64%
- Percent Effect [2]: -38.1%

Structure (SMILES): CCn1cc(CN2CCCN(C(=O)c3ccn(C)c(=O)c3)CC2)cn1
- Percent Effect [1]: 1.33%
- Percent Effect [2]: -0.744%

Structure (SMILES): Cc1nc(C2CCCN(C(=O)c3ccc(OCC4CC4)cc3)C2)no1 (configuration not stated)
- Percent Effect [1]: -8.26%
- Percent Effect [2]: -5.46%

Structure (SMILES): CC(C)C(NC(=O)N1CCN(c2ccc(Cl)cc2)CC1)C(=O)NC1CC1 (configuration not stated)
- Percent Effect [1]: -3.72%
- Percent Effect [2]: 7.46%

Structure (SMILES): COc1ccccc1OC1CCN(Cc2cnc(N(C)C)nc2)CC1
- Percent Effect [1]: -2.72%
- Percent Effect [2]: 17.9%

Structure (SMILES): CN(Cc1ccc2c(c1)OCO2)Cc1nc2c(cnn2C)c(=O)[nH]1
- Percent Effect [1]: -0.843%
- Percent Effect [2]: 27.6%

Structure (SMILES): CCN(CC(=O)NC(C)C)S(=O)(=O)N1CCC(C)C1 (configuration not stated)
- Percent Effect [1]: 2.41%
- Percent Effect [2]: -3.8%

Structure (SMILES): CN(Cc1ccc2c(c1)OCCO2)C(=O)Cn1ccccc1=O
- Percent Effect [1]: -7.28%
- Percent Effect [2]: -21.6%

Structure (SMILES): Cc1cc(C[C@@H]2CCC[C@H]2NCc2cc(C)c(O)c(C)c2)on1
- Percent Effect [1]: 2.31%
- Percent Effect [2]: -2.65%

Structure (SMILES): CN(CCCOc1ccc(F)cc1)Cc1nc2c(cnn2C)c(=O)[nH]1
- Percent Effect [1]: -4.83%
- Percent Effect [2]: 26.6%

Structure (SMILES): Cc1ccccc1CC1(CO)CCCN(c2ncccc2C#N)C1 (configuration not stated)
- Percent Effect [1]: 3.07%
- Percent Effect [2]: -4.79%

Structure (SMILES): COc1c(CNCc2ccc(CN(C)C)cc2)c(C(C)C)nn1C
- Percent Effect [1]: 0.7%
- Percent Effect [2]: 16.1%

Structure (SMILES): Cc1cc(C(=O)N2CCCC(n3ccnc3C)C2)c(C)s1 (configuration not stated)
- Percent Effect [1]: -4.25%
- Percent Effect [2]: -6.7%

Structure (SMILES): O=C1c2cnc(N3CCOCC3)nc2CN1c1ccc2c(c1)OCO2
- Percent Effect [1]: 7.52%
- Percent Effect [2]: -25.1%

Structure (SMILES): Cc1nccn1-c1cc(CNC(=O)CCC2CCCO2)ccn1 (configuration not stated)
- Percent Effect [1]: 2.98%
- Percent Effect [2]: 2.2%

Structure (SMILES): CN(C)C(=O)CCC(=O)NCc1cccnc1-n1cnc2ccccc21
- Percent Effect [1]: -3.48%
- Percent Effect [2]: -4.51%

Structure (SMILES): CCCNC(=O)CNc1cc(C(=O)N2CCSCC2)ccc1C
- Percent Effect [1]: -2.64%
- Percent Effect [2]: -9.17%

Structure (SMILES): O=C(Cc1cccs1)NC1CCN(c2cccc(F)c2)CC1
- Percent Effect [1]: 2.33%
- Percent Effect [2]: -14.1%

Structure (SMILES): Cn1cc(-c2nc(CNCCn3cccn3)cs2)cn1
- Percent Effect [1]: -0.0111%
- Percent Effect [2]: -121%

Structure (SMILES): CCN(CC)C(=O)c1nnn(Cc2ccccc2)c1OC
- Percent Effect [1]: 0.348%
- Percent Effect [2]: 3.85%

Structure (SMILES): Cc1cc(NC(=O)NCc2ccccc2OC(F)F)n(C)n1
- Percent Effect [1]: -5.2%
- Percent Effect [2]: -10.5%

Structure (SMILES): COc1ccc(C2CC(=O)Nc3c2cnn3C2CCCC2)cc1 (configuration not stated)
- Percent Effect [1]: -1.45%
- Percent Effect [2]: 10.9%

Structure (SMILES): Cc1nc(C2CCCN(C(=O)c3scnc3C)C2)no1 (configuration not stated)
- Percent Effect [1]: 1.59%
- Percent Effect [2]: 5.86%

Structure (SMILES): OC(CN1CCN(Cc2ccc(F)c(F)c2)CC1)C1CC1 (configuration not stated)
- Percent Effect [1]: -4.54%
- Percent Effect [2]: -0.879%

Structure (SMILES): Cc1noc([C@@]23CCO[C@@H]2CCN(C(=O)C2CCOCC2)C3)n1
- Percent Effect [1]: 0.117%
- Percent Effect [2]: -4.33%

Structure (SMILES): Cc1cccc(CN2C[C@@H]3CN(C(=O)c4ccsc4)C[C@@H]3C2=O)c1
- Percent Effect [1]: 2.59%
- Percent Effect [2]: -27.2%

Structure (SMILES): Cc1ccc(C)c(CNC(=O)NC(C)(C(=O)O)c2ccco2)c1 (configuration not stated)
- Percent Effect [1]: 4.16%
- Percent Effect [2]: 17%

Structure (SMILES): O=C(c1ccc(O)c(Cl)c1)N1CCC(c2n[nH]c(C3CC3)n2)CC1
- Percent Effect [1]: -0.597%
- Percent Effect [2]: 0.843%

Structure (SMILES): COCCN(C)Cc1ccc(OC)c(OC(F)F)c1
- Percent Effect [1]: 2.53%
- Percent Effect [2]: -37.4%

Structure (SMILES): Cc1nnc(SCC(=O)N2CCC3(CC2)c2ccccc2CC3O)o1 (configuration not stated)
- Percent Effect [1]: 4.4%
- Percent Effect [2]: -18.7%

Structure (SMILES): Cc1cnn(C2CCCN(C(=O)c3cnc4ccccc4n3)C2)c1 (configuration not stated)
- Percent Effect [1]: 9.11%
- Percent Effect [2]: 25.1%

Structure (SMILES): Cn1cc(CN2CCn3cc(CNC(=O)C4CCC4)nc3C2)cn1
- Percent Effect [1]: 1.34%
- Percent Effect [2]: -6.29%

Structure (SMILES): Cc1cc(NC(=O)NCc2cccnc2OC(C)C)n(C)n1
- Percent Effect [1]: 5.63%
- Percent Effect [2]: -9.92%

Structure (SMILES): CCn1ccnc1CN1CCC(CCC(=O)Nc2ccccc2Cl)CC1
- Percent Effect [1]: -0.673%
- Percent Effect [2]: -30.9%

Structure (SMILES): COc1ccccc1CCNC(=O)CN1CCCC1c1noc(C)n1 (configuration not stated)
- Percent Effect [1]: -3.12%
- Percent Effect [2]: 34.4%

Structure (SMILES): c1ccc(CN2CCOCC3(CCN(C4CCOCC4)C3)C2)cc1 (configuration not stated)
- Percent Effect [1]: 6.57%
- Percent Effect [2]: 12.2%

Structure (SMILES): COc1cccc(N2CCN(C(=O)C(O)c3cccc(Cl)c3)CC2=O)c1 (configuration not stated)
- Percent Effect [1]: 0.569%
- Percent Effect [2]: -24.2%

Structure (SMILES): CC(C)CCN1CCN(Cc2nc(C3CC3)no2)CC1
- Percent Effect [1]: 0.0141%
- Percent Effect [2]: -32%

Structure (SMILES): CCn1ncc2c1CCCC2NCc1ccc(OC)c(C)c1 (configuration not stated)
- Percent Effect [1]: -4.46%
- Percent Effect [2]: -11.4%
